Pf growth 96h: inhibits malaria parasite growth, 96 h. P. falciparum luciferase reporter growth, 96 h. Potency, µM (top dose mostly 28.7 µM), actives largely listed as inhibitors. 320,000 compounds, 6.9% hits. AID 504834
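P. falciparum expressing integrated firefly luciferase grown in erythrocytes (2% hematocrit, 0.05% parasitemia final) with compounds for 96 hours at 37 C, 5% CO2. Growth inhibition read as loss of luminescence after adding luciferase detection reagent.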
NS1 function inh: influenza NS1 inhibition | Potency, µM (titrated, usually from 46.1 µM) | 270,000 compounds, 0.4% hits; calls by dose curve; note: actives are rising curves; nearly all actives have a fitted effect of over 50% in size
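A cell-based growth assay was used: compounds that relieve NS1-induced slow growth of budding yeast raise OD600. Assay medium was yeast nitrogen base with ammonium sulphate and -URA supplement, pH 6.0, with 2% galactose.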
Pf growth 48h: P. falciparum growth inhibition at 48 hours (one generation); P. falciparum luciferase growth in erythrocytes, 48 h; Potency, µM (doses to about 28.7 µM), actives largely listed as inhibitors; 310,000 compounds, 5.9% hits; AID 504832
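Read-out is firefly luciferase luminescence from an integrated reporter in P. falciparum, so falling signal marks reduced parasite growth. Infected erythrocytes were at 2% hematocrit and 0.1% parasitemia (final) in Albumax-supplemented RPMI 1640.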
Cycloheximide cs: counter-screen hit for Shiga toxin inhibitors, cycloheximide. cell reporter, cycloheximide protein synthesis inhibition counterscreen. max response, %. 300,000 compounds, 12% hits; in the data active = max response mostly above about 13%, no sharp cut-off; inactive = mostly below about 14%; note: read at 38.3 µM for the half of the compounds with a filed dose
Shiga toxin inh: inhibitors of Shiga toxin in Vero cells. Vero cells, Shiga toxin protein synthesis inhibition reporter. inhibition, % at 38.7 µM. 290,000 compounds, 9.2% hits. AID 2315; in the data active = inhibition mostly above about 28%, no sharp cut-off; inactive = mostly below about 43%
Of the large screens only hits and unclear results are named; the others gave an inactive call. Rows were chosen to be rich in hits. Some 21% of all compounds tested hit in one or more screens of this group. Unless noted, calls come from the whole dose curve; as a rule, active = well fitted inhibition curve with a large enough effect; inconclusive = small, poorly fitted or top-dose-only effect, or another doubt; inactive = no such curve, though single readings can be large or run the other way.

Cc1ccc(S(=O)(=O)O/N=C2\CCCc3ccccc32)cc1	none (no result: Pf growth 48h)
COc1ccc(C(=O)N(CCc2ccccc2)Cc2ccccc2)cc1S(=O)(=O)N1CCOCC1	Pf growth 96h 8.3µM, Pf growth 48h inconclusive (no result: NS1 function inh, Cycloheximide cs, Shiga toxin inh)
CC(=O)Nc1ccc(NC(=O)CCCCCn2nnc3ccccc3c2=O)cc1	none
COc1ccc(/C=C2/CCc3ccccc3C2=O)cc1OC	Pf growth 96h inconclusive, Cycloheximide cs 74, Shiga toxin inh 74
O=S(=O)(Nc1ccc(C(F)(F)F)cc1)c1cnc[nH]1	none
CCn1cnc2cc(NCc3ccccc3Cl)ccc21	Pf growth 96h 1.5µM, Cycloheximide cs 36, Shiga toxin inh 67
COC(=O)C1=C(c2ccc(F)cc2OCc2ccccc2)C[C@@H]2CC[C@H]1N2C(=O)NC1CCCCC1	Pf growth 96h 15µM, Pf growth 48h inconclusive (no result: NS1 function inh, Cycloheximide cs, Shiga toxin inh)
Nc1ccc(C23CC4CC(CC(O)(C4)C2)C3)cc1	Cycloheximide cs 28
COCCNC(=O)c1ccc2ccccc2n1	Cycloheximide cs 27
COc1ccc(CCNc2ncnc3sc(C)cc23)cc1OC	Pf growth 48h 5.2µM
Cc1ccccc1-c1nc(-c2ccc(NC(=O)c3ccc(Br)o3)cc2)no1	Pf growth 96h inconclusive, Cycloheximide cs 27, Shiga toxin inh 57
COC(=O)C1C(=O)c2c([nH]c(C(=O)OC3CCCCCC3)c2C)CC1C (stereo unspecified)	Pf growth 96h 8.28µM, Cycloheximide cs 25.1, Shiga toxin inh 57.0
COc1ccccc1CN(Cc1ccco1)S(=O)(=O)c1ccc(-n2cnnn2)c(OC)c1	Pf growth 96h inconclusive, Pf growth 48h 13µM
C=CCN(C(=O)CNC(=O)c1cccs1)C(C(=O)NC(C)(C)C)c1ccccc1 (stereo unspecified)	Pf growth 96h inconclusive
CCCOc1ccc(-c2nc(N3CCN(C)CC3)c3ccccc3n2)cc1	Pf growth 96h inconclusive, Cycloheximide cs 33, Shiga toxin inh 61
CCOc1ccc(C(CC(=O)O)n2cnnn2)cc1 (stereo unspecified)	Pf growth 96h inconclusive (no result: NS1 function inh)
O=[N+]([O-])c1cccc(C2=N[C@@H](Cc3ccccc3)CO2)c1	Cycloheximide cs 52.7, Shiga toxin inh active (no result: Pf growth 96h, NS1 function inh, Pf growth 48h)
O=[N+]([O-])c1cc(Br)c(Nc2ccccc2)c([N+](=O)[O-])c1	Pf growth 48h 0.52µM
CCN(CC)/C(=N\S(=O)(=O)c1ccccc1C)c1ccccc1	none
COc1ccc(CCNc2ccncn2)cc1OC	none (no result: Pf growth 48h)
COc1ccc(NC(=O)CN(C)CC(=O)Nc2ccc(Cl)cc2F)cc1	none (no result: NS1 function inh)
O=c1[nH]cc(S(=O)(=O)N2CCN(c3cccc(Cl)c3)CC2)c(=O)[nH]1	none (no result: NS1 function inh, Cycloheximide cs, Shiga toxin inh)
Cc1ccc2[nH]c(-c3cccc(N)c3)cc2c1	Cycloheximide cs 30.3, Shiga toxin inh 97.4
COc1ccc(Cl)cc1NC(=O)NCc1ccc2c(c1)OCO2	none
C=CCNC(=S)N(CC)c1cccc2ccccc12	Pf growth 48h inconclusive
Cn1nc(-c2ccc(C(=O)NCCO)cc2)c2ccccc2c1=O	none
Cc1cc(N/N=C/c2cccc([N+](=O)[O-])c2)nc(-n2nc(C)cc2C)n1	Pf growth 96h 1µM, Pf growth 48h inconclusive
CC1CCCCC1NC(=O)CCCCCn1c(=S)[nH]c2ccccc2c1=O (stereo unspecified)	Pf growth 96h inconclusive, Pf growth 48h inconclusive (no result: NS1 function inh)
CC(C)(C)C1CCC(OC(=O)C[N+]2(C)CCCCC2)CC1 (stereo unspecified)	Pf growth 48h 11.7µM (no result: NS1 function inh)
COC(=O)C1=C(c2ccc(F)cc2OCc2ccccc2)C[C@@H]2CC[C@H]1N2C(=O)NC(C)C	Pf growth 96h inconclusive, Pf growth 48h 9.3µM (no result: NS1 function inh, Cycloheximide cs, Shiga toxin inh)
CC(c1ccon1)N(C)C(=O)CCc1nnc(C2(c3ccc(Cl)cc3)CCC2)o1 (stereo unspecified)	Cycloheximide cs 21.3, Shiga toxin inh 47.9
COC(=O)C1=C(CSc2nc3c(cc2C#N)CN(C)CC3)OC(N)=C(C#N)C1c1ccccc1F (stereo unspecified)	Pf growth 96h 12µM, NS1 function inh inconclusive, Pf growth 48h inconclusive
COc1cccc(CN2CCNC(=O)C2CC(=O)NCCn2ccc3ccccc32)c1OC (stereo unspecified)	Pf growth 96h inconclusive, Pf growth 48h 12µM
CC(C)(C)C(=O)Nc1ccc(C(=O)Nc2cccnc2)cc1	Cycloheximide cs 42.9 (no result: Pf growth 48h)
Cc1cc(C)c2oc(C(=O)N(Cc3ccccc3)c3ccccn3)cc(=O)c2c1	Pf growth 96h inconclusive, Pf growth 48h 12µM
COC(=O)c1ccccc1NC(=O)Cn1cnc([N+](=O)[O-])c1	Pf growth 96h inconclusive
Cc1csc(SCC(=O)NC(C)c2ccc(F)cc2)n1 (stereo unspecified)	none (no result: NS1 function inh)
CC(=O)N(c1nnc(-c2ccc(C)cc2)s1)C1CCCC1	Pf growth 96h inconclusive, Cycloheximide cs 28.3, Shiga toxin inh 26.1
COc1ccc(-c2nc(N3CCCC3)nc3nn4c(C)cc(C)nc4c23)cc1	none (no result: Pf growth 96h, Pf growth 48h, Cycloheximide cs, Shiga toxin inh)
COc1ccc(/C=N/Nc2cc(C)nc(-n3nc(C)cc3C)n2)cc1	Pf growth 96h inconclusive, Pf growth 48h 1.5µM
COc1ccc(C/C(N)=N/OC(C)=O)cc1OC	none
CC(=O)Nc1ccc(NC(=O)C(C)OC(=O)C(C)SCC(=O)Nc2ccc(C)cc2)cc1 (stereo unspecified)	none (no result: NS1 function inh, Cycloheximide cs, Shiga toxin inh)
CC(C)c1nnc(SCC(=O)NC2CCCCC2)n1C	Pf growth 96h inconclusive
CCOc1ccccc1N(CC(=O)Nc1ccc(S(=O)(=O)N2CCCC2)cc1)S(C)(=O)=O	none
N=c1n(Cc2ccccc2)c2ccccc2n1CC(O)COc1ccccc1 (stereo unspecified)	Pf growth 96h 9.3µM, Pf growth 48h 15µM
O=C(/C=C/c1cccs1)c1ccc(Br)cc1	Pf growth 96h inconclusive, Cycloheximide cs 39.9
CC1(C)NC(=O)N(CCOCCOc2ccc3ccccc3c2Br)C1=O	Pf growth 96h 3.7µM, Cycloheximide cs 37 (no result: Pf growth 48h)
CCC(=O)N(C1=C(NC(C)C)C(=O)c2ccccc2C1=O)C(C)C	Pf growth 96h 0.066µM, Pf growth 48h 0.13µM
CC(=O)O[C@H]1C(=O)[C@@]2(C)C([C@H](OC(=O)c3ccccc3)[C@]3(O)C[C@H](OC(=O)[C@H](O)[C@@H](NC(=O)c4ccccc4)c4ccccc4)C(C)=C1C3(C)C)[C@]1(OC(C)=O)CO[C@@H]1C[C@@H]2OC(=O)[C@H](C)NC(=O)c1ccc(-c2c3ccc(=O)cc-3oc3cc(O)ccc23)c(C(=O)O)c1 (stereo partly specified)	Shiga toxin inh active (no result: Pf growth 96h, NS1 function inh, Pf growth 48h)
O=C1CSc2ccc(S(=O)(=O)N3CCN(c4ccccc4)CC3)cc2N1	none
Nc1ncnc(Nc2ccc(F)cc2)n1	none
COC(=O)c1c(C(=O)c2ccc(Br)cc2)n(C)c2ccccc12	Pf growth 96h inconclusive, Pf growth 48h 13.1µM (no result: NS1 function inh, Cycloheximide cs, Shiga toxin inh)
N#Cc1ccsc1NC(=O)C1CCN(S(=O)(=O)c2cccs2)CC1	none (no result: NS1 function inh, Cycloheximide cs, Shiga toxin inh)
Cn1c(/C=C/c2cccc([N+](=O)[O-])c2)nc2ccccc2c1=O	Pf growth 96h inconclusive
O=C(CSc1ccc(Cl)cc1)c1ccco1	Pf growth 96h inconclusive, NS1 function inh inconclusive, Shiga toxin inh 65
O=C(Nc1cccc(Cl)c1)OCC#CCCl	none (no result: Pf growth 96h, NS1 function inh, Pf growth 48h)
Cc1cc(Cl)ccc1OC(C)C(=O)O (stereo unspecified)	none
CC1CC(C)CN(CCOc2ccccc2-c2ccccc2)C1 (stereo unspecified)	Pf growth 96h 10µM, Pf growth 48h inconclusive
CC(=O)c1sc(NC(=O)c2ccc(C(C)(C)C)cc2)nc1C	Cycloheximide cs 67, Shiga toxin inh 158
CC1CCN(C(=S)c2cn(Cc3cccc(F)c3)c3ccccc23)CC1	Pf growth 48h inconclusive
